# Experimental data published in PubChem BioAssay (NCATS).
# Records with an inconclusive call do not appear. Calls of active or inactive are those of the source. Unless noted, calls come from the whole dose curve; as a rule, active = well fitted curve in the direction sought with a large enough effect; inconclusive = small, poorly fitted or top-dose-only effect, or another doubt; inactive = no such curve, though single readings can be large; an effect the other way counts as inactive or inconclusive.
# Assays:
# [1] = qHTS for differential inhibitors of proliferation of Plasmodium falciparum line W2 (AID 1883); details: Potency: Plasmodium falciparum W2 proliferation inhibition;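 note: potency is the fitted concentration of half-maximal effect; parasites grown with compound for 72 h before lysis and staining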
# [2] = qHTS for differential inhibitors of proliferation of Plasmodium falciparum line HB3 (AID 1886); details: Potency: Plasmodium falciparum HB3 proliferation inhibition;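 note: potency is the fitted concentration of half-maximal effect; parasites grown with compound for 72 h before SYBR Green readout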
# [3] = molecular target: Ferritin light chain (Equus caballus) (UniProt P02791); experiment: qHTS Validation Assay for Identification of Novel General Anesthetics (AID 2323); note: % is set by controls: 0 for no effect and ±100 for the full control effect
# Ferritin light chain (Equus caballus), sequence (P02791 2-175 limits assumed): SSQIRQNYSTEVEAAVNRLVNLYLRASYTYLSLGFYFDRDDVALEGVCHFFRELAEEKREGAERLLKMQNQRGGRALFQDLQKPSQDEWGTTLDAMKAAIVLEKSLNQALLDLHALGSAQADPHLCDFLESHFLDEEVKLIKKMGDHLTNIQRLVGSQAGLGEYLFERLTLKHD
# Method in brief: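 Normalized fluorescence response, scaled between free 1-AMA and 1-AMA/apoferritin complex, fitted to a four-parameter Hill equation for concentration-effect values. Binding mix: 10 uM horse-spleen apoferritin, 50% saturated 1-AMA in PBS; read 380/535 nm after 10 min.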
# [4] = molecular target: ATP-dependent DNA helicase Q1 (Homo sapiens) (UniProt P46063); experiment: qHTS Validation Assay for Inhibitors of RecQ-Like Dna Helicase 1 (RECQ1) (AID 2353);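 note: plate controls were DMSO vehicle for no effect and enzyme-free control for full effect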
# ATP-dependent DNA helicase Q1 (Homo sapiens), sequence (P46063 whole entry, looked up): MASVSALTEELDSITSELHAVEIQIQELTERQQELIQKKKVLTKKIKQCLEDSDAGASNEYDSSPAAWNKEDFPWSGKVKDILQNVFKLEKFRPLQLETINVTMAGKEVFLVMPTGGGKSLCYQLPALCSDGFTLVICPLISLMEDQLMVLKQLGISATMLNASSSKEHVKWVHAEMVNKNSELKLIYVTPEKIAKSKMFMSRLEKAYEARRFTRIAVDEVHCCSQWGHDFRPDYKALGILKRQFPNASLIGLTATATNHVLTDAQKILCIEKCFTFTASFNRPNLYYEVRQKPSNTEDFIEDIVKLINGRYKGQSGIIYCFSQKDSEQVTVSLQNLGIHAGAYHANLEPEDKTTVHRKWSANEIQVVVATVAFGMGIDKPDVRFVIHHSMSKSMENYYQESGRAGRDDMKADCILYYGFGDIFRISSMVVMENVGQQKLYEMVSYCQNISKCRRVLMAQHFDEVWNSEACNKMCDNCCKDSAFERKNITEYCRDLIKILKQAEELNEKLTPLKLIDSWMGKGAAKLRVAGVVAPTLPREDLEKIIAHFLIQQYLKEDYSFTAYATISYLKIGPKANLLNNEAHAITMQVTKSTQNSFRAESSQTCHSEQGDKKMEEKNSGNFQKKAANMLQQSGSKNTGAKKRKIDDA
# Method in brief: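 RECQ1T1 50 nM; forked duplex (20 bp + 30-nt ss tails) 200 nM, ATP 2 mM final; pH 8.0, 2 mM MgCl2, 2.5 ug/ml poly(dI-dC); 15 min compound preincubation; discontinuous kinetic read over 2 h at RT.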
# [5] = Quantitative high throughput screen for delayed death inhibitors of the malarial parasite plastid, 96 hour incubation (AID 488745); note: potency is the fitted concentration of half-maximal effect; nearly all actives have a fitted effect of over 70% in size
# Method in brief: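 Two-generation (96 h) exposure of luciferase-reporter P. falciparum in erythrocytes, 2% hematocrit, 0.1% parasitemia final, 37 C, 5% CO2, RPMI 1640 with 0.5% Albumax. Growth inhibition scored by reduced luminescence.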
# [6] = Quantitative high throughput screen for delayed death inhibitors of the malarial parasite plastid, 48 hour incubation (AID 488752); note: potency is the fitted concentration of half-maximal effect; nearly all actives have a fitted effect of over 65% in size
# Method in brief: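 Cultures: infected erythrocytes at final 2% hematocrit and 0.1% parasitemia in Albumax-supplemented RPMI. Parasites express integrated firefly luciferase. Incubation with compound lasts 48 h before luminescent detection of remaining reporter activity.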
# [7] = molecular target: M-phase phosphoprotein 8 (Homo sapiens) (UniProt Q99549); experiment: qHTS Validation Assay for Inhibitors for MPP8 Chromodomain Interactions with Methylated Histone Tails (AID 488949);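 note: 50 nM MPP8 with 50 nM peptide preformed then compounds added for 30 min; AlphaScreen signal from MPP8 chromodomain bound to biotinylated H3K9me3 peptide; top concentration of the series differs between compounds; % is set by controls: 0 for no effect and ±100 for the full control effect; nearly all actives have a fitted effect of over 55% in size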
# M-phase phosphoprotein 8 (Homo sapiens), sequence (Q99549 whole entry, looked up): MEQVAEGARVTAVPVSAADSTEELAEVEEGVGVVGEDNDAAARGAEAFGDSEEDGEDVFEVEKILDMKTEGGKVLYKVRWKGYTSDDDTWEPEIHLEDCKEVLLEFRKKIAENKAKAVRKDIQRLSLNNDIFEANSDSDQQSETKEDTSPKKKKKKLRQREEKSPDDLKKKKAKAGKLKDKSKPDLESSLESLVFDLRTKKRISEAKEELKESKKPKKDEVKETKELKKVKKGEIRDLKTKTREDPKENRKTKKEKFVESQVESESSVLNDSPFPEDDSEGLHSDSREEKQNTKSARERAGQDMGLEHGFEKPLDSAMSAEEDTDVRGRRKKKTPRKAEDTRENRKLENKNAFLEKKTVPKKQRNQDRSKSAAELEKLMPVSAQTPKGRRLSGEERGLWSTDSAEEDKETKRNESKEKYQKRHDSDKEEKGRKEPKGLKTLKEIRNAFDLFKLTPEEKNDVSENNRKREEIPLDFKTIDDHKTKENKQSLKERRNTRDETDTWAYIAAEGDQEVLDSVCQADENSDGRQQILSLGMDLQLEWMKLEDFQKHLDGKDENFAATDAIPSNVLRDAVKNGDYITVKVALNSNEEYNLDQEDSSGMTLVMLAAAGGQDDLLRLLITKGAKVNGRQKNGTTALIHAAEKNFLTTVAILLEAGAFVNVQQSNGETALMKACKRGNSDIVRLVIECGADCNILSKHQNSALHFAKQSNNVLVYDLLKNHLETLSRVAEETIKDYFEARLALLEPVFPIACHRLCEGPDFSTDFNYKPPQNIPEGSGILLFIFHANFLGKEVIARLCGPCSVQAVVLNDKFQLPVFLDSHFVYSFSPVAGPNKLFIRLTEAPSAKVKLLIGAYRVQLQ
# Method in brief: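 Chemiluminescent proximity assay: histidine-tag capture via nickel acceptor beads, biotin peptide via streptavidin donor beads. Protein and peptide each at 50 nM, pH 7.4, with 30 min incubations at room temperature for complex formation, compound exposure and bead binding.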
# [8] = molecular target: Transient receptor potential cation channel subfamily V member 1 (Homo sapiens) (UniProt Q8NER1); experiment: HTS Assay for Compounds that Act as Enhancers of the Vanilloid Receptor 1 (AID 488979); note: 0% is about no effect
# Method in brief: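 TRPV1-expressing cells loaded with Fluo-8 calcium dye; compounds added and calcium influx read kinetically for 3 min (agonist phase), then capsaicin at EC20 added and read 2 min more for enhancement. Fluorescence ex 480/em 520 nm.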
# [9] = molecular target: Thyrotropin receptor (Homo sapiens) (UniProt P16473); experiment: qHTS Assay for Antagonists of the Thyroid Stimulating Hormone Receptor (AID 488980); note: 0% is about no effect
# Thyrotropin receptor (Homo sapiens), sequence (P16473 whole entry, looked up): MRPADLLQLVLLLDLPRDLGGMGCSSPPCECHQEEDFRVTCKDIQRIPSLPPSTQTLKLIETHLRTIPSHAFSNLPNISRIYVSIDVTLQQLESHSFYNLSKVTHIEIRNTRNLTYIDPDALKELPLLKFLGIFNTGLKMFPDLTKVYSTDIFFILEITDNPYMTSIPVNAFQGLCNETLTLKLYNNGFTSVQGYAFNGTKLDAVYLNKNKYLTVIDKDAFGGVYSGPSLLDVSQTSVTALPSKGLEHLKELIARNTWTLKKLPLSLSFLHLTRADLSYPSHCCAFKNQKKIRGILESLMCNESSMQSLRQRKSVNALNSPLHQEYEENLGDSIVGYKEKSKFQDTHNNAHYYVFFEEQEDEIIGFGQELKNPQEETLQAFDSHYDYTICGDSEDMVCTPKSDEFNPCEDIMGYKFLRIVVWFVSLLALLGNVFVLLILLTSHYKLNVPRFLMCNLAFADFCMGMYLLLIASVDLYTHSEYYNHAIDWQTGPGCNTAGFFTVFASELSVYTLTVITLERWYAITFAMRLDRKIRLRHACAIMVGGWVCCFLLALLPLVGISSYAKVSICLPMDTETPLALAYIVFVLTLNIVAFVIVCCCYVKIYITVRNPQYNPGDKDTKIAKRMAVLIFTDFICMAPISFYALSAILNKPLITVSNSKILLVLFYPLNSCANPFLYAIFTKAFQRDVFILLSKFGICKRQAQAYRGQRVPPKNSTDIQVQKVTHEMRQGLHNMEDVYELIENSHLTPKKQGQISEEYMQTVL
# Method in brief: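 Inhibition of TSH-stimulated cAMP accumulation was quantified by homogeneous time-resolved FRET in TSHR-transfected HEK293 cells. Agonist: TSH, 4 nM final (EC80).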
# [10] = molecular target: Thyrotropin-releasing hormone receptor (Homo sapiens) (UniProt P34981); experiment: qHTS for Small Molecule Agonists and Allosteric Enhancers of Human TRH Receptor: Validation Screen for Agonists (AID 493127;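 active = calcium activation more than 3 SD above the typical response in the agonist read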;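 note: intracellular calcium rise by fluo-8 fluorescence before TRH EC20 addition; 0% is about no effect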); details: TRH receptor agonist cell assay; at 2 µM; stronger effect = higher value
# Thyrotropin-releasing hormone receptor (Homo sapiens), sequence (P34981 whole entry, looked up): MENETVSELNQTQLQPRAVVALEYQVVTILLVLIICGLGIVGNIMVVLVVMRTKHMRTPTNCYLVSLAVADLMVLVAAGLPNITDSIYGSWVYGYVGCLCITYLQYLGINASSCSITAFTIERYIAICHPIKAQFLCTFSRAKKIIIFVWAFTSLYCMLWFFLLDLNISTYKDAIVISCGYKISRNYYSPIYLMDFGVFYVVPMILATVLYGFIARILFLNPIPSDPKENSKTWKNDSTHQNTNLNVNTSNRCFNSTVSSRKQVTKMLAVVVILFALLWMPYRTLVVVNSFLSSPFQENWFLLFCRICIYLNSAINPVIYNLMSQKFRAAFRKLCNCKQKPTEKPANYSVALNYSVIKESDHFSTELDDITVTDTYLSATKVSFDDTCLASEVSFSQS
# Method in brief: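 Kinetic fluorescence assay of agonist-induced calcium release: overnight-plated TRHR cells, room-temperature fluo-8 loading, baseline then compound addition with per-second reads.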
# [11] = molecular target: Galactokinase (Homo sapiens) (UniProt P51570); experiment: qHTS Validation Assay for Inhibitors of Human Galactokinase (GALK) (AID 493189); note: 0% is about no effect
# Galactokinase (Homo sapiens), sequence (P51570 whole entry, looked up): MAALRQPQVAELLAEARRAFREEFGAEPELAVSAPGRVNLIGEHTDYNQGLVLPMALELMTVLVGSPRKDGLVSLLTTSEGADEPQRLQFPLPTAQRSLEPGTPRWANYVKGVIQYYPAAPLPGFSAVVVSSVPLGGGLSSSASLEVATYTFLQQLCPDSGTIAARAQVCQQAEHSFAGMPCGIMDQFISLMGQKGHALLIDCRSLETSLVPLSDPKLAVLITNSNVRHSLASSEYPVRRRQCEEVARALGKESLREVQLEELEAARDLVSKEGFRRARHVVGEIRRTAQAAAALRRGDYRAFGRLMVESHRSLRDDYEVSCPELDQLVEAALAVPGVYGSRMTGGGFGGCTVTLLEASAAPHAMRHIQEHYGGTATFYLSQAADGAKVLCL
# Method in brief: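 Enzyme activity is inferred from ATP consumption: human GALK phosphorylates galactose (100 uM) using 35 uM ATP for 1 h at room temperature, and luciferase-based Kinase-Glo Plus reports unconsumed ATP.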
# [12] = Validation screen for small molecules that induce DNA re-replication in SW480 colon adenocarcinoma cells (AID 504364); note: 0% is about no effect
# Method in brief: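 Hoechst-stained SW480 nuclei, imaged at 405 nm excitation after 48 hr compound exposure, were counted for elevated DNA content as the re-replication signal.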
# [13] = molecular target: DNA dC->dU-editing enzyme APOBEC-3G (Homo sapiens) (UniProt Q9HC16); experiment: qHTS for inhibitors of Vif-A3G interactions: Validation (AID 588379); note: 0% is about no effect
# DNA dC->dU-editing enzyme APOBEC-3G (Homo sapiens), sequence (Q9HC16 whole entry, looked up): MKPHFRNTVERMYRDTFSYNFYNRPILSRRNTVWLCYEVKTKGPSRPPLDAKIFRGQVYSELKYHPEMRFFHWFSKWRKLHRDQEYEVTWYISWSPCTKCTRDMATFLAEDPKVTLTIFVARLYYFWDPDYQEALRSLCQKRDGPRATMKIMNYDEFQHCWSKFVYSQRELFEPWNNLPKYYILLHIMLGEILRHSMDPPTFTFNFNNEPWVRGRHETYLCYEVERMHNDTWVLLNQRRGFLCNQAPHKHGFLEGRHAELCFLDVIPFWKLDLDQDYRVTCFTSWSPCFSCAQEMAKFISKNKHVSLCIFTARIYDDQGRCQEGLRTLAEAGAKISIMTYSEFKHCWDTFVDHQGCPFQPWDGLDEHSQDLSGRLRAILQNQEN
# Method in brief: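 Yellow fluorescence (Ex 488, Em 500-530) of Vif-coexpressing HeLa A3G-eYFP cells, scanned by Acumen cytometer, reports blocked A3G degradation. Cells plated at 700/well overnight at 37 deg C before compound addition, then a further overnight compound incubation at 37 deg C.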
# [14] = molecular target: Voltage-gated inwardly rectifying potassium channel KCNH2 (Homo sapiens) (UniProt Q12809); experiment: qHTS Assay for Small Molecule Inhibitors of the Human hERG Channel Activity (AID 588834);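 note: top concentration of the series differs between compounds; % is set by controls: 0 for no effect and ±100 for the full control effect; lower thallium flux fluorescence means stronger hERG block; nearly all actives have a fitted effect of over 50% in size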
# Voltage-gated inwardly rectifying potassium channel KCNH2 (Homo sapiens), sequence (Q12809 whole entry, looked up): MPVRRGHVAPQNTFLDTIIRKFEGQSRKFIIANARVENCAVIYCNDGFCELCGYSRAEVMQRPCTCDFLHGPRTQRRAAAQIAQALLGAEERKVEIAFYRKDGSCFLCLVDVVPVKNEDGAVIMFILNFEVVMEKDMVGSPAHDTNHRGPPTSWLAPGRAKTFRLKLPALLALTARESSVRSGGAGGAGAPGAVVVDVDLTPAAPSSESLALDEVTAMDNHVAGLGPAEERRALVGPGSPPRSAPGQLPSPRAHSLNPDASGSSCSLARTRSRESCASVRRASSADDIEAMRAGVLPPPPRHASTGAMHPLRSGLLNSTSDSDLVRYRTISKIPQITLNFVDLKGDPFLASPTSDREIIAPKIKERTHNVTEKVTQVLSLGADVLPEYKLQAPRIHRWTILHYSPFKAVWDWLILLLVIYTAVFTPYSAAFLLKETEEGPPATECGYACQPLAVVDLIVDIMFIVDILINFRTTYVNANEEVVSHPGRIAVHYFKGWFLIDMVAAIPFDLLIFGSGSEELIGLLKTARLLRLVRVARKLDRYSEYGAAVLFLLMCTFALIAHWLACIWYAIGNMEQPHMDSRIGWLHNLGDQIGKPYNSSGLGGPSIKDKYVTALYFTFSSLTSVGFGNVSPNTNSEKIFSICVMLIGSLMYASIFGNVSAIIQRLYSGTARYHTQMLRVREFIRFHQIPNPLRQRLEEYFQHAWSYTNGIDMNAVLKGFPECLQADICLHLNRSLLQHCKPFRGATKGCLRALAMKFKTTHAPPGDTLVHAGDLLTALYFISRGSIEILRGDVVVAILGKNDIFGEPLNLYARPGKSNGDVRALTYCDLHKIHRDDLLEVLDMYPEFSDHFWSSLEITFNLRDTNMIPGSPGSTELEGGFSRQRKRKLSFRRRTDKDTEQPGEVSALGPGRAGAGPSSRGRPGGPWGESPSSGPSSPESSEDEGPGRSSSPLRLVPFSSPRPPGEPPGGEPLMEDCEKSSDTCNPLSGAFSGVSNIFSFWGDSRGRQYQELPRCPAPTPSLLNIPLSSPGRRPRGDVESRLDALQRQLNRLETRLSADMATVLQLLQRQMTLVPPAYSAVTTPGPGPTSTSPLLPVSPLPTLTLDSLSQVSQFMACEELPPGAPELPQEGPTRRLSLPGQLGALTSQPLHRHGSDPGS
# Method in brief: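 Homogeneous FluxOR thallium flux assay using hERG-expressing U2OS cells (BacMam). Compound treatment about 10 minutes preceded stimulation; reduced fluorescence taken as channel block.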
# [15] = qHTS profiling for inhibitors of Plasmodium falciparum (3D7) proliferation (AID 743322);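 note: infected erythrocytes exposed to compound for 72 h before lysis; 100% = DMSO vehicle wells and 0% = 0.29 µM artemisinin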; details: P. falciparum 3D7 proliferation; at 28.7 µM (top of the series)
# Method in brief: (§1)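 Parasite DNA was quantified by SYBR Green I fluorescence (ex 485, em 535 nm) after overnight lysis in saponin/Triton buffer at room temperature. Cultures at 0.3% parasitemia and 2.5% hematocrit were first exposed to compound for 72 h at 37 C; signals were normalised to artemisinin (0.29 uM) and vehicle wells.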
# [16] = qHTS profiling for inhibitors of Plasmodium falciparum (DD2) proliferation (AID 743323; call rule not given here); details: lower = more inhibition; at 28.7 µM (top of the series)
# Method in brief: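 SYBR Green fluorescence (ex 485, em 535 nm) of lysed cultures gives parasite DNA content; wells normalized to artemisinin (0.29 uM) and DMSO controls. Infected red cells: 0.3% parasitemia, 2.5% hematocrit, 72 h, 37 C.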
# [17] = qHTS profiling for inhibitors of Plasmodium falciparum (HB3) proliferation (AID 743324); details: Plasmodium falciparum HB3 blood-stage proliferation; at 28.7 µM (top of the series);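 note: 100% = DMSO vehicle wells and 0% = artemisinin-treated control wells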
# Method in brief: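 SYBR Green fluorescence (485 ex/535 em) of lysed cultures, incubated overnight at room temperature in the dark, quantifies parasite DNA. Infected erythrocytes at 0.3% parasitemia and 2.5% hematocrit were exposed 72 h; values normalized to DMSO and 0.29 uM artemisinin controls.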
# [18] = qHTS profiling of the MIPE4 collection as inhibitors of Plasmodium falciparum (3D7) proliferation (AID 743344; call rule not given here;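 note: scaled between DMSO vehicle wells and 0.29 µM artemisinin as full inhibition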); details: P. falciparum 3D7 in erythrocytes, SYBR Green DNA fluorescence, 72 h; at 28.5 µM (top of the series)
# Method in brief: as §1
# [19] = qHTS profiling of the MIPE4 collection as inhibitors of Plasmodium falciparum (DD2) proliferation (AID 743345; call rule not given here); details: P. falciparum Dd2 in erythrocytes, SYBR Green DNA, 72 h; at 28.5 µM (top of the series)
# Method in brief: as §1
# [20] = qHTS profiling of the MIPE4 collection as inhibitors of Plasmodium falciparum (DD2) proliferation (Rep 2) (AID 743346; call rule not given here); details: P. falciparum Dd2 in erythrocytes, SYBR Green DNA, 72 h; at 28.5 µM (top of the series)
# Method in brief: as §1
# [21] = qHTS profiling of the MIPE4 collection as inhibitors of Plasmodium falciparum (HB3) proliferation (AID 743347; call rule not given here;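 note: plate controls were DMSO vehicle wells for no effect and artemisinin wells for full effect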); details: P. falciparum HB3 in erythrocytes, SYBR Green DNA, 72 h; at 28.5 µM (top of the series)
# Method in brief: as §1
# [22] = tested on: Zika virus NS2B-NS3 protease; experiment: Primary screen GU AMC qHTS for Zika virus inhibitors (AID 1347154);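 note: 0% = no-inhibitor control and -100% = no-enzyme control; nearly all actives have a fitted effect of over 70% in size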
# Method in brief: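 Unlinked Zika NS2B hydrophilic domain/NS3 protease domain noncovalent complex (25 nM final) in 10 mM Tris-HCl pH 8.0, 0.01% Tween 20, with AMC peptide substrate. Fluorescence (ex 340, em 450 nm) change over 15 min, room temperature; percent inhibition fitted to 4-parameter Hill equation.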
# [23] = Primary qHTS for small molecule stabilizers of the endoplasmic reticulum resident proteome: Secreted ER Calcium Modulated Protein (SERCaMP) assay (AID 1508630); note: % is set by controls: 0 for no effect and ±100 for the full control effect
# Method in brief: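 The SH-SY5Y reporter protocol was run at 3 concentrations up to 38.3 uM (primary) or 11 concentrations (follow-up): 16 h compound, 100 nM thapsigargin for 4 h, then extracellular luciferase luminescence.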
compound,measurement,setting,value
COc1cc2c(cc1C(F)(F)F)N(C(=O)Nc1cc(F)cc(-c3cccnc3)c1)CC2,Potency,[1],2.24 µM (active)
same,Potency,[2],1.26 µM (active)
same,outcome,[3],inactive
same,Potency,[4],inactive
same,Potency,[5],1.85 µM (active)
same,Potency,[6],2.94 µM (active)
same,Potency,[7],inactive
same,outcome,[8],inactive
same,outcome,[9],inactive
same,activation,[10],5.25% (inactive)
same,outcome,[11],inactive
same,outcome,[12],inactive
same,Potency,[13],inactive
same,Potency,[14],inactive
same,remaining parasite growth % (stronger effect = lower value),[15],-1.39%
same,"activity, percent of control",[16],5.68%
same,"remaining proliferation (% of control), lower = more inhibition",[17],-0.36%
same,"parasite growth, % of DMSO control",[18],6.27%
same,"parasite growth remaining, % of DMSO control (lower = more inhibition)",[19],15.3%
same,"parasite growth, % of control (lower = inhibition)",[20],34.1%
same,"growth, % of control",[21],3.34%
same,Potency,[22],inactive
same,Potency,[23],inactive
